Experimental data: the supplement of paper PMC6555819

How the values were obtained:
Assay in all cases: PBM binding z-score (relative to random genomic background probes); higher = stronger binding; sequences stand for … in GC…GCGATTGACAGCGTAGAATGAAGG
[1] = tested on: FXR:RXRa (NR concentration 270 nM, RXRa partner concentration 90 nM)
Summary of the method: (§1)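 Random background probes are the reference for binding z-scores. These scores derive from regression-normalized fluorescence on custom Agilent 4×180K protein-binding microarrays incubated 1 h with ligand-free nuclear receptor dimers. Binding was detected with antibodies against each partner (one per run).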

[2] = tested on: LXRa:RXRa (NR concentration 270 nM, RXRa partner concentration 90 nM)
Summary of the method: as §1

[3] = tested on: LXRa homodimer (NR concentration 270 nM)
Summary of the method: as §1

[4] = tested on: LXRb:RXRa (NR concentration 270 nM, RXRa partner concentration 90 nM)
Summary of the method: as §1

[5] = tested on: LXRb homodimer (NR concentration 270 nM)
Summary of the method: as §1

[6] = tested on: PPARa:RXRa (NR concentration 270 nM, RXRa partner concentration 90 nM)
Summary of the method: as §1

[7] = tested on: PPARg:RXRa (NR concentration 180 nM, RXRa partner concentration 90 nM)
Summary of the method: as §1

[8] = tested on: PPARg:RXRa 270nM:90nM, anti-RXR (NR concentration 270 nM, RXRa partner concentration 90 nM)
Summary of the method: as §1

[9] = tested on: PPARg:RXRa 30nM:10nM, anti-RXR (NR concentration 30 nM, RXRa partner concentration 10 nM)
Summary of the method: as §1

[10] = tested on: PPARg:RXRa 90nM:30nM, anti-RXR (NR concentration 90 nM, RXRa partner concentration 30 nM)
Summary of the method: as §1

[11] = tested on: PPARg:RXRa DBDmut IVT, anti-RXR (DBD mutation: RXRa K156A/R161A, NR concentration 270 nM, RXRa partner concentration 90 nM)
Summary of the method: as §1

[12] = tested on: PPARg:RXRa IVT, anti-PPARg (NR concentration 270 nM, RXRa partner concentration 90 nM)
Summary of the method: as §1

[13] = tested on: PPARg DBDmut:RXRa IVT, anti-PPARg (DBD mutation: PPARg1 K132A/R137A, NR concentration 270 nM, RXRa partner concentration 90 nM)
Summary of the method: as §1

[14] = tested on: PPARg DBDmut IVT, anti-PPARg (DBD mutation: PPARg1 K132A/R137A, NR concentration 270 nM)
Summary of the method: as §1

[15] = tested on: PPARg homodimer (NR concentration 180 nM)
Summary of the method: as §1

[16] = tested on: PXR:RXRa (NR concentration 270 nM, RXRa partner concentration 90 nM)
Summary of the method: as §1

[17] = tested on: PXR homodimer (NR concentration 270 nM)
Summary of the method: as §1

[18] = tested on: RARa:RXR (NR concentration 270 nM, RXRa partner concentration 90 nM)
Summary of the method: as §1

[19] = tested on: RARa homodimer (NR concentration 270 nM)
Summary of the method: as §1

Sequence	PBM binding z-score [1]	PBM binding z-score [2]	PBM binding z-score [3]	PBM binding z-score [4]	PBM binding z-score [5]	PBM binding z-score [6]	PBM binding z-score [7]	PBM binding z-score [8]	PBM binding z-score [9]	PBM binding z-score [10]	PBM binding z-score [11]	PBM binding z-score [12]	PBM binding z-score [13]	PBM binding z-score [14]	PBM binding z-score [15]	PBM binding z-score [16]	PBM binding z-score [17]	PBM binding z-score [18]	PBM binding z-score [19]
CATACAGGGTCCGCTAGGCCAGAGTAGGGACGGC	-0.192	-0.435	-0.418	-0.869	-0.218	-1.11	0.155	-0.418	-0.876	-0.844	-1.42	-0.128	0.386	-0.456	-0.436	-0.819	-0.353	-0.535	-0.0023
CCCCGGAGGACAGAAGGTCAGAGCTGTCCGCTTT	0.952	1.41	0.417	1.09	-0.645	1.87	-0.0611	0.529	-0.911	0.0217	-0.634	-0.0521	-2.12	-1.93	1.56	1.25	-0.156	1.87	0.0931
GATACAGAGTCAGCTAGAGGCCAGAGTATGGAAA	-0.527	-0.699	-0.703	-0.919	-1.16	-0.619	0.312	-0.242	-0.296	-0.352	-0.664	-0.657	-0.407	-0.534	-0.64	-0.537	-0.489	-0.487	-0.438
TAGCCTAGGTCCTTCAGGGGCCAGTATAGAAAGC	-0.77	-0.784	-0.674	-0.628	-0.884	-0.292	-0.229	-0.451	-0.73	-0.359	-1.03	-0.0823	-0.672	0.051	-0.932	-0.686	-0.979	-0.334	-0.852
CAAACTAGGTCAAAGGTCAAAGTAGAGCCAACCA	8.58	7.15	5.51	7.55	2.88	7.99	13.8	11.5	13	13.8	8.23	9.26	5.64	3.48	4.85	7.02	2.18	8.45	2.42
CGTCAAAGTTCAAGGTTACGTAACAGAAAGCAGC	6.96	5.9	2.46	4.07	1.18	5.3	4.97	5.43	2.35	4.26	0.998	2.75	1.55	1.22	2.53	4.66	2.48	4.11	1.38
AGTCAAAGTTCACGACGAGGTAACGTAAAGCACG	7.08	6.16	3.15	3.94	0.875	5.45	7.81	7.17	4.47	6.41	0.0759	3.83	0.65	1.24	4	5.24	2.18	5	1.23
GCTGCTAGGTCAGGTTGGTCTGCTAACGGGTACG	1.17	0.795	-0.237	0.627	-0.557	1.4	0.225	0.854	-0.545	0.295	3.08	2.35	-0.411	-0.998	0.673	0.505	-0.437	0.971	0.182
CTCGAAAGGTCGGTTGAGGTGACTATACGGATAA	3.63	1.84	-0.14	1.58	0.0463	2.63	0.621	1.11	0.252	0.639	0.163	1.15	0.145	0.106	0.89	3.61	0.00293	2.11	0.415
CGTCAAAGTTCAACTAAGTTAACGTAAAGCACGC	7.25	5.95	4.61	4.33	2.56	4.99	5.09	5.05	2.33	4	0.764	1.89	1.94	1.78	2.97	6.14	5.97	4.09	2.57
ATATGTAGCTTAAGGGTCATTCAGGTTGGTTCGC	3.83	3.86	1.83	3.79	0.863	4.2	3.93	5.35	3.44	5.39	0.343	2.21	1.55	0.663	2.61	4.83	1.67	4.2	0.894
CGTGCAAGGTCAGAGAGGTCAGTGAATGCCGAGT	6.42	5.22	3.35	4.61	0.199	5.16	3.9	4.62	1.19	3.09	2.79	3.68	0.231	-0.338	2.85	6.05	11.2	5.42	0.698
GCTGCAAGGTCAACTGATGGTCAGCTAAAGCTCG	7.53	5.93	0.917	4.54	1.33	5.97	4.81	5.67	1.77	3.97	3.15	3.5	0.338	-0.136	2.93	4.58	0.331	5.36	0.743
AGTCAAAGGTCAGGACGAGGTAACGTAAAGCACG	7.52	5.96	0.926	4.9	1.48	6.17	8.88	7.95	4.99	7.2	3.25	5.65	0.687	0.49	4.08	4.9	0.639	5.78	2.25
CGTCCAAGGTCAACGCTAGGTCAGTGAAAGCATT	7.34	5.95	2.69	4.66	0.677	5.71	5.29	5.4	2.18	3.94	3.48	4.66	-0.0404	0.201	6.46	5.11	1.66	6.35	2.52
AGTCAAATTTCATCTAGGTAACGTAAGATATGCT	-0.224	-0.221	0.168	0.0477	0.362	0.347	1.02	0.0693	0.291	0.178	0.205	2.04	1.11	1.49	0.098	-0.111	-0.176	0.369	0.837
CCTAGCAGGCCAATCGGGGTCACTCAAGGCTTGA	4.42	4.3	0.394	3.97	-0.646	4.79	2.8	3.72	0.796	2.75	2.04	3.14	-0.484	-1.21	3.42	6.01	1.7	6.08	0.0938
CCTACTGGGCCATTCAGAGGTCATTGATCATATG	2.92	4.32	6.45	3.73	0.365	3.82	2.59	3.24	0.818	2.26	4.59	4.4	0.046	0.818	2.59	4.8	2.3	4.59	0.867
TTACCAAGGTGAAAGGTCGTTGAAGCACGCCTTG	4.16	3.41	0.16	2.97	-0.616	5.82	9.24	8.52	7.08	9.79	2.63	5.39	0.668	-0.186	1.84	4.44	0.41	6.52	-0.363
ACTAGCAGGCCAAGAGTCACTCAAGATTAGTCCG	0.0217	-0.0111	-0.373	-0.29	-0.882	1.46	2.56	4.08	2.06	3.48	0.813	0.847	-0.175	-0.385	0.631	-0.105	-0.185	0.354	-0.112
CGTCCAAGGGCAGCAGGTCAGTGAAAGCGACGTG	0.137	-0.0372	-0.847	-0.105	-1.37	0.938	0.305	0.501	-0.617	-0.019	0.8	0.701	-0.933	-1.17	0.592	0.274	-0.825	0.723	-0.64
ATCGAATGGTCGAAGGTGAGTATACCCACCCGAA	-0.229	-0.228	-0.451	-0.362	-0.158	0.153	1.07	1.34	0.48	1.31	-0.883	0.182	0.483	0.223	0.138	-0.0379	-0.408	0.334	0.141
CAAACTAGGTCACAGAGGTCAACGTCCGTGCGTA	7.51	6.49	6.37	5.93	1.62	6.75	10.3	8.36	6.69	8.46	8.84	9.29	4.63	5.15	4.43	6.82	8.28	7.23	2.74
CCTTACCGGTCAAGGTTATAGCACGGGTGGTACG	1.7	1.88	0.946	1.05	0.381	1.83	0.758	0.908	-0.303	0.282	-0.499	0.825	-0.737	-0.375	1.58	1.16	0.299	1.3	0.889
CGAACTAAGTCATCCAGGACAGTGAATACATTGA	0.0178	-0.0444	0.135	-0.252	-0.311	0.0393	0.532	0.277	0.283	0.237	1.12	0.862	0.763	1.05	0.291	-0.153	-0.248	0.371	0.476
CCGACGGGGGCAAGGTTACCATAACGCACAGCCA	3.14	3.01	0.301	4.21	3.34	3.96	2.74	3.36	1.37	2.84	1.63	2.94	2.07	2.52	1.9	2.63	0.67	3.36	0.881
GCTGCTAGGTAAGGTTGGTCAGCTAACGGGTACG	-0.225	-0.495	-0.455	-0.746	-0.795	-0.411	-0.199	-0.51	-0.761	-0.734	0.515	0.0144	-1.12	-0.451	-0.00134	-0.363	-0.442	-0.608	-0.745
TAGCCTAGGCCATGGGCCAGTATACCACGCGAAC	-0.747	-0.914	-0.864	-1.07	-1.23	-0.56	0.326	-0.0896	-0.9	-0.67	-0.977	-0.175	-0.116	-1.11	-1.27	-0.806	-1.11	-0.86	-1.48
TAGCCTAGGTCAGATCGGGCCAGTCTACGCTATA	1.89	1.15	-0.542	0.223	-0.401	1.82	0.647	0.822	-0.388	0.205	0.403	1.41	-0.912	-0.787	-0.159	1.18	-0.895	1.05	-1.11
CGTCGGAGGACAGAAGGTCAGAGCTGTCCGCTTT	1.32	1.68	0.0253	1.19	-1.11	1.85	-0.101	1.07	-0.708	0.0661	0.0146	0.25	-1.84	-2.14	1.33	1.48	-0.228	1.84	0.257
